Calls of active or inactive are those of the source.

In PubChem BioAssay one finds composite z-score and z-score data, which are given here for 15 compounds.

Test [1] in a line: compounds binding Alexa647 anti-His antibody – biochemical, small-molecule microarray, 635 nm fluorescence, artefact control for SMM control protein annotation, primary screen (AID 1128).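 Note: score merges feature fluorescence with signal-to-noise for each printed compound spot.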 As to conditions: higher = more signal.
In test [2] the test system is Human papillomavirus type 1a E7 protein (residues 1-88). The test can be described thus: HPV1a E7 small-molecule binders, primary screen, biochemical, small-molecule microarray, residues 1-88, 635 nm (AID 1129). The conditions noted are these: small-molecule microarray binding, fluorescence 635 nm; higher = more signal.
The target of test [3] is Focal adhesion kinase 1 (Homo sapiens) (UniProt Q05397). The test can be described thus: PTK2 protein binding on printed compound slides – biochemical, small-molecule microarray, 635/667 nm fluorescence, BSA, DTT, primary screen (AID 1130).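 Note: composite of spot emission at 667 nm and signal to noise over triplicate slides.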 The conditions noted are these: 635 nm fluorescence, higher = more signal.
Chain of Focal adhesion kinase 1 (Homo sapiens) (Q05397 whole entry, looked up): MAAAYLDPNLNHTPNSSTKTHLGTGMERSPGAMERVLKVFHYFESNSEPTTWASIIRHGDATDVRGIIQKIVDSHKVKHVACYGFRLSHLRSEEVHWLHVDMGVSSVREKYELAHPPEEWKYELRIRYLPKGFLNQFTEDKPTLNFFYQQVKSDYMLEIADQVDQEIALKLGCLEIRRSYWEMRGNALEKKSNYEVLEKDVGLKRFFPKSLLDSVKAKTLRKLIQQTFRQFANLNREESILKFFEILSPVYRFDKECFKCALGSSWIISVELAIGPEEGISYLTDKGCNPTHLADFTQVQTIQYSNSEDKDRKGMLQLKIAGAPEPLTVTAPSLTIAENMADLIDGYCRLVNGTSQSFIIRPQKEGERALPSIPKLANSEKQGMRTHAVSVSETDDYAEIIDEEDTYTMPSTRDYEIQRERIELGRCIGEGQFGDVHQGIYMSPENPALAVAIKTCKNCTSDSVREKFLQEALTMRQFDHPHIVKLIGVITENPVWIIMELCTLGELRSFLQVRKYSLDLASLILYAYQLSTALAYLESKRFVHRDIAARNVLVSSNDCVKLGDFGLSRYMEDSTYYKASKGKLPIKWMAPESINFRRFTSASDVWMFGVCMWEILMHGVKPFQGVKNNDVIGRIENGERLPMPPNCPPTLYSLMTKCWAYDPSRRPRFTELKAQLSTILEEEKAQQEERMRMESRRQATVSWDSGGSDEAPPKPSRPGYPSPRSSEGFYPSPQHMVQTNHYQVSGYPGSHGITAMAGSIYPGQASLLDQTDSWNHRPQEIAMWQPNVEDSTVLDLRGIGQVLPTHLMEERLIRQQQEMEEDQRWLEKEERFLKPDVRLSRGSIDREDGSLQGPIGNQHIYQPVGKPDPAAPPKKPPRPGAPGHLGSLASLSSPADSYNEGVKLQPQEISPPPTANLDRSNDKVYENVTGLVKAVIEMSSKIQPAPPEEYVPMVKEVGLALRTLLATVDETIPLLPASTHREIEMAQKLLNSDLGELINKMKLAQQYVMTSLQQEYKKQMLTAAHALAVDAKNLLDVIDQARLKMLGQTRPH
Test [4] concerns Fibrinogen (Alexa647-labelled). The test can be described thus: Alexa647-fibrinogen binding to printed small molecules – biochemical, small-molecule microarray, 635/667 nm fluorescence, artefact control for SMM control-protein annotation, profiling panel (AID 1131).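 Note: z-score merges 667 nm fluorescence with per-spot signal-to-noise over triplicate slides.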 As to conditions: fibrinogen-A647 binding fluorescence, higher = more signal.
The target in test [5] is Follistatin (Homo sapiens) (UniProt P19883). The test can be described thus: FST protein binding to printed compounds – biochemical, small-molecule microarray, 635/667 nm fluorescence, primary screen (AID 1132). The conditions noted are these: 635 nm fluorescence, higher = more signal.
Chain of Follistatin (Homo sapiens) (P19883 whole entry, looked up): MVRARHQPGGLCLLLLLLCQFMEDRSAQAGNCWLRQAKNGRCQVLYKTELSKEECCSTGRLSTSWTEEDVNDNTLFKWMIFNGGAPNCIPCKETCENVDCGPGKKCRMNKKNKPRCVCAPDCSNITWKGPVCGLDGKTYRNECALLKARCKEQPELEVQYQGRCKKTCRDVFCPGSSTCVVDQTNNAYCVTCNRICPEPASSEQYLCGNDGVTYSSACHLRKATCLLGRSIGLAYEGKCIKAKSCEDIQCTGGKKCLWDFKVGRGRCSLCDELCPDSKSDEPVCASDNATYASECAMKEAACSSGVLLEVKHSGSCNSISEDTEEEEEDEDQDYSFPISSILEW
Test [6] has as its target Fibroblast growth factor 2 (Homo sapiens) (UniProt P09038). As to the kind of experiment: basic fibroblast growth factor binding to printed compounds – biochemical, small-molecule microarray, 635/667 nm fluorescence, primary screen (AID 1133). As to conditions: FGF2, fluorescence 635/667, higher = more signal.
The nature of test [7]: JC-1 mitochondrial potential readout, lung cancer cells – cell-based, A549, JC-1 fluorescence, basal, 24 h, 100 nL, profiling panel (AID 1138).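 Note: A549 lung adenocarcinoma cells under basal conditions with no added stimulus; test concentration not given here.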 The conditions noted are these: higher = more signal.
Another test deals with Lefty1. As to the kind of experiment: Lefty1 protein binding to printed compounds – biochemical, small-molecule microarray, 635/667 nm fluorescence, primary screen (AID 1139). The conditions noted are these: fluorescence 635/667, higher = more signal.
Test [8] concerns wheat germ agglutinin (Triticum aestivum), Alexa647-labelled. The test can be described thus: Alexa647-WGA lectin binding to printed small molecules – biochemical, small-molecule microarray, 635/667 nm fluorescence, artefact control for SMM control-protein annotation, profiling panel (AID 1140).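 Note: score merges 667 nm feature emission with signal to noise over triplicate slides.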 As to conditions: WGA-A647 binding, 635 nm fluorescence, higher = more signal.
In test [9] the target is Luciferin 4-monooxygenase (Photinus pyralis) (UniProt P08659). The test can be described thus: inhibition of purified Photinus pyralis luciferase – biochemical, luminescence, purified enzyme, 2006 set, primary screen (AID 1141).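 Note: cell-free assay with purified firefly luciferase at 100 ng per well in PBS; test concentration not given here.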 The conditions noted are these: purified firefly luciferase, SteadyGlo luminescence, 30 min; higher = more signal, called active from +8 up or from −8 down.
Chain of Luciferin 4-monooxygenase (Photinus pyralis) (P08659 whole entry, looked up): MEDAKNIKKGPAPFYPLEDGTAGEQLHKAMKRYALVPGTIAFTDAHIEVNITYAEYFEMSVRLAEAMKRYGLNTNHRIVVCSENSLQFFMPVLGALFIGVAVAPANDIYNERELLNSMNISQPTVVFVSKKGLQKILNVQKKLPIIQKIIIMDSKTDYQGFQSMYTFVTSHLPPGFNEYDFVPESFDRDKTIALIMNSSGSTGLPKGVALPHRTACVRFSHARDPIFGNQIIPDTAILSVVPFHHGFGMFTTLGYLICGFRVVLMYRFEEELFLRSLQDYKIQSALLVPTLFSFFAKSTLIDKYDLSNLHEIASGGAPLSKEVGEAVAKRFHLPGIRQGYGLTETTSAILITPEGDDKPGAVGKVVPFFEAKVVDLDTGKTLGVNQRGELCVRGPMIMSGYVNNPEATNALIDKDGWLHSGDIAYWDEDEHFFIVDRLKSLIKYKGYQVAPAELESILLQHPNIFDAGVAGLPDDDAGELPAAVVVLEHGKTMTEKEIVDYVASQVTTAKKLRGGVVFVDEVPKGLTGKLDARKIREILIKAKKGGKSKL

Chain of Fibroblast growth factor 2 (Homo sapiens) (P09038 whole entry, looked up): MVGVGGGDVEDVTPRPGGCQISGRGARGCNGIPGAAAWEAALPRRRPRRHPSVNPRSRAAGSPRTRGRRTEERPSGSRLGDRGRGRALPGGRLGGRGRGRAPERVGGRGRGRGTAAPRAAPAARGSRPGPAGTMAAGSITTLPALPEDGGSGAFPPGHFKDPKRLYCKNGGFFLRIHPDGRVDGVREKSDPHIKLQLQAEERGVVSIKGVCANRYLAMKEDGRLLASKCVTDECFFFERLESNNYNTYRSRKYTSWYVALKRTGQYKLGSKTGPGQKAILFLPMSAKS

With `CC1CC/C=C\[C@H]2OC34C=CCN(C(C)(C)C)C(=O)[C@H]3N(CCCCCCO)C(=O)[C@@H]4C2C(=O)O1` (stereo not given in full), the composite z-score is 1.65 in test [1]; -0.572 in test [2]; -0.61 in [3]; -0.988 in test [4]; -0.49 in test [5]; -0.635 in test [6]. Moreover, the composite z-score was -0.349 with Lefty1 and -0.872 in test [8]. Besides, the z-score was 0.699 in test [7] and -0.939 (inactive) in [9].
For the compound `CCOC(=O)[C@H]1C/C=C/C[C@H](C(=O)OCC)C(=O)O[C@H]2[C@@H](OC)O[C@H](CO)[C@@H](OC(=O)Nc3ccc(C#N)cc3)[C@@H]2OC1=O`, the composite z-score is 0.514 in test [1]; 0.45 in test [2]; 0.499 in test [3]; -0.274 in [4]; 0.336 in [5]; 0.121 in test [6]. Also, the figures for the composite z-score (in the test with Lefty1; in [8]) were 0.519 and 0.852, respectively. Further, the z-score was -1.92 in test [7] and 0.215 (inactive) in [9].
On to `CCCCC(=C=CC[C@@H](O)c1ccccc1OCCO)CCO`, for which the composite z-score in test [1] is -0.448; in test [2] it was -0.21; in [3], -0.206; in test [4] it was -0.883; in test [5], 0.531; in test [6], -0.397. The composite z-score came out at 0.036 with Lefty1 and 0.177 in [8]. Besides, the results for the z-score in test [7] and in test [9] were 1.25 and -1.85 (inactive), respectively.
Turning to `COc1ccc(C(O)C2C=CC3C(=O)NC(=O)C3N2Nc2ccccn2)c2ccccc12` (stereo not given), the composite z-score is 0.516 in test [1]; -0.609 in test [2]; -0.106 in test [3]; 0.0992 in test [4]; 0.488 in test [5]; 0.524 in test [6]. In addition, the composite z-score was -0.0665 in the test with Lefty1 and 0.788 in [8]. The z-score is -1.15 in test [7] and -1.46 (inactive) in test [9].
For `C=CCN(Cc1ccccc1)C(=O)C(c1cccs1)N(CCOCCO)C(=O)/C=C\C(=O)O` (stereo not given), the composite z-score in test [1] is -0.187; in [2] it was -0.92; in test [3] it was -0.374; in test [4], -2.2; in test [5] it was -2.64; in test [6] it was -2.43. In addition, the composite z-score is -2.47 in the test with Lefty1 and -0.47 in [8]. Further, the z-score in [7] was 0.316; in [9], -3.93 (inactive).
For `Cc1ccc(S[C@]2(C(=O)NCCN3CCOCC3)CC(=O)N(Cc3ccccc3Cl)[C@@H]2c2ccc(CO)cc2)cc1`, the composite z-score is 1.69 in test [1]; -0.516 in test [2]; 0.155 in test [3]; -1.85 in test [4]; 0.157 in test [5]; -0.536 in test [6]. For the same compound, the composite z-score in the test with Lefty1 was -0.188; in test [8] it was 0.193. The z-score in test [7] is -0.63; in test [9], 1.58 (inactive).
With `COc1ccc(C(O)C2C=CC3C(=O)N(c4ccccc4)C(=O)C3N2Nc2ccccc2F)cc1OCc1ccccc1` (stereo not given), the composite z-score in test [1] was 0.981; in test [2], 1.22; in test [3], 1.37; in [4], 0.991; in test [5], 0.634; in test [6], -0.179. The figures for the composite z-score (in the test on Lefty1; in test [8]) were -0.454 and 1.18, respectively. For the same compound, the z-score is 0.383 in test [7] and -0.237 (inactive) in test [9].
For `CO[C@H]1O[C@H](CO)[C@@H](OC(=O)Nc2ccc(Br)cc2)[C@H](OC(=O)c2cc3ccccc3[nH]2)[C@H]1OC(=O)c1cc2ccccc2[nH]1`, the composite z-score came out at 1.69 in test [1]; 1.14 in test [2]; 0.468 in test [3]; 0.967 in test [4]; 0.729 in [5]; 0.355 in [6]. Also, the results for the composite z-score (in the test on Lefty1; in test [8]) were 0.311 and 0.723, respectively. In addition, the z-score in test [7] is -1.07; in [9] it was -1.75 (inactive).
With `COC(=O)[C@@]1(Cc2ccc(F)cc2)[C@H]2c3cc(C(=O)N(C)C)n(Cc4ccc(S(C)(=O)=O)cc4)c3C[C@H]2CN1C(=O)c1ccccc1`, the composite z-score came out at 0.904 in test [1]; 0.941 in test [2]; 1.16 in test [3]; 1.01 in test [4]; 0.158 in [5]; 0.0722 in test [6]. Further, the composite z-score in the test with Lefty1 is -0.224; in [8] it was 0.766. In addition, the z-score in test [7] was 0.521; in [9], 0.202 (inactive).
Consider `C=CCC(OC(C)=O)[C@@H]1[C@@H](N(Cc2cccc3ccccc23)C(=O)c2ccc(-c3ccccc3)cc2)c2cc(OCCCO)ccc2N1C(=O)Cc1ccc(OC)cc1` (stereo not given in full), for which the composite z-score in test [1] was 0.364; in test [2] it was -0.128; in [3], 0.179; in [4], 0.603; in test [5], 0.652; in [6], -0.0199. The composite z-score in the test on Lefty1 came to 0.246; in [8], 0.281. In addition, the z-score in [7] is 1.06; in test [9], 0.912 (inactive).
On to `COCCCNC(=O)[C@@]1(Cc2ccccc2)N=C(c2ccc(OCCCO)cc2)O[C@H]1c1ccccc1`, for which the composite z-score in test [1] was 3.17; in [2], 1.26; in test [3] it was 0.102; in test [4], 0.959; in test [5], 0.448; in [6], 0.706. Moreover, the composite z-score with Lefty1 is -0.559; in test [8] it was 1.11. The z-score in [7] was 0.26; in [9] it was -0.391 (inactive).
As for `O=C1[C@H]2C=C(Br)[C@H](C[C@@H]2c2ccccc2)[C@@]12CO2`, the composite z-score in test [1] is 0.828; in test [2], 0.253; in test [3], 0.004; in test [4], -0.0786; in [5] it was 1.14; in [6], 0.402. In addition, the composite z-score is 0.785 in the test with Lefty1 and -0.21 in test [8]. The z-score is -0.0698 in test [7] and 0.266 (inactive) in test [9].
On to `C=CCOC(=O)[C@H]1[C@@H]2C(=O)O[C@@H](c3ccccc3)[C@@H](c3ccccc3)N2[C@@H](c2ccc(OCCOC(=O)[C@@H]3C[C@@H]4C(=O)N5CCC[C@H]5C(=O)N4[C@@H]3c3cccc(OCCO)c3)cc2)[C@]12C(=O)Nc1ccccc12`, for which the composite z-score in [1] worked out at 2.53; in test [2], 1.19; in test [3] it was 0.701; in test [4], 0.686; in [5], 1.3; in [6], 1.51. Further, the composite z-score stood at 1.14 in the test with Lefty1 and 0.847 in test [8]. Further, the z-score was -1.5 in [7] and -0.187 (inactive) in [9].
For the compound `COc1ccc([Si](C)(C)[C@H]2[C@H](CCO)O[C@@]3(C(=O)N(C)c4c(Br)cc(C)cc43)[C@@H]2C)cc1`, the composite z-score is 0.494 in [1]; 0.969 in test [2]; 0.295 in test [3]; 0.15 in test [4]; 0.675 in test [5]; 0.425 in [6]. Besides, the composite z-score in the test on Lefty1 turned out to be 0.486; in test [8] it was 0.773. Also, the z-score in test [7] was -1.69; in test [9], 0.481 (inactive).
On to `CC(C)C[C@@H]1NC(=O)[C@H]2C[C@@H](C(=O)NCCCCCCN)[C@@H](c3ccc(O)cc3)N2C1=O`, for which the composite z-score in test [1] is 2.99; in test [2], -0.313; in [3], 0.496; in test [4] it was 0.8; in [5], 1.32; in test [6], 0.823. The composite z-score in the test on Lefty1 was 0.632; in test [8], 0.0592. Also, the z-score in test [7] is -1.06; in test [9], -0.288 (inactive).
